Rows were chosen to be rich in hits. Some 11% of all compounds tested hit in one or more screens of this group.
Pf growth 48h: P. falciparum growth inhibition at 48 hours (one generation); P. falciparum luciferase growth in erythrocytes, 48 h; Potency, µM (doses to about 28.7 µM), actives largely listed as inhibitors; 310,000 compounds, 5.9% hits; AID 504832
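Firefly luciferase activity from engineered P. falciparum reports growth; inhibitors lower the luminescent signal. Cultures contained 2% hematocrit erythrocytes at 0.1% final parasitemia.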
VACV Venus inh: vaccinia inhibition (Venus reporter); Vaccinia virus Venus reporter expression, fluorescence; Potency, µM (series often up to 36.5 µM), hits mostly inhibitors; 330,000 compounds, 0.46% hits; AID 720580; calls by dose curve; tested in A549 cells; note: nearly all actives have a fitted effect of over 30% in size
Pf growth 96h: inhibits malaria parasite growth, 96 h; P. falciparum luciferase reporter growth, 96 h; Potency, µM (titrated, usually from 28.7 µM), most hits filed as inhibitors; 320,000 compounds, 6.9% hits; AID 504834
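Readout is luminescence from an integrated firefly luciferase in P. falciparum. Red cells, 2% hematocrit and 0.05% parasitemia final, were cultured with compound through two parasite generations (96 hours) at 37 C, 5% CO2.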
HCV inh: HCV inhibition. Huh7.5.1 HCVcc-Cre infection, luciferase reporter, 44 h. Potency, µM (highest dose often 41.8 µM), hits mostly inhibitors. 340,000 compounds, 3.4% hits. AID 651820
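Seed cells (1,000/well) for 4 h; treat with compound and infect with HCVcc-Cre, moi about 0.5. Incubate 44 h, then detect luciferase activity.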
Vaccinia mCherry: inhibitors of vaccinia virus infection (mCherry reporter signal); Vaccinia virus mCherry reporter infection, fluorescence; Potency, µM (highest dose often 36.5 µM), most hits filed as inhibitors; 310,000 compounds, 0.63% hits; AID 720579; calls by dose curve; tested in A549 cells; note: nearly all actives have a fitted effect of over 35% in size
NS1 inh: blocks influenza NS1 protein function. Potency, µM (titrated, usually from 46.1 µM). 270,000 compounds, 0.4% hits. AID 2326; calls by dose curve; note: actives are rising curves; nearly all actives have a fitted effect of over 50% in size
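Growth recovery, yeast-based: influenza A NS1 expressed in S. cerevisiae causes slow growth, and suppressors are detected by OD600. The parent strain without NS1 is used as positive control.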
Of the large screens only hits and unclear results are named; the others gave an inactive call. Unless noted, calls come from the whole dose curve; as a rule, active = well fitted inhibition curve with a large enough effect; inconclusive = small, poorly fitted or top-dose-only effect, or another doubt; inactive = no such curve, though single readings can be large or run the other way.

CN(C)CCNc1oc(COc2ccc(-c3ccccc3)cc2)nc1C#N	Pf growth 48h inconclusive, HCV inh 10µM (no result: Pf growth 96h)
COc1ccc(/C=N/NC(=O)c2ccccc2)cc1CN1CCN(c2ccc(F)cc2)CC1	none
C=CCn1c(SCCCC)nc(O)cc1=O	Pf growth 96h inconclusive, NS1 inh inconclusive
CN1OC(CC(=O)O)N(c2ccc(Cl)cc2)C1=O (configuration not stated)	none (no result: Pf growth 96h)
CCN1CCN(C(=O)C2CCC(=O)N(CCCN3CCCC3=O)C2)CC1 (configuration not stated)	none (no result: VACV Venus inh, Vaccinia mCherry)
CC(Sc1nnc(-c2cccs2)n1-c1ccccc1)C(=O)NCc1ccc2c(c1)OCO2 (configuration not stated)	VACV Venus inh inconclusive, Pf growth 96h 10µM (no result: Pf growth 48h, Vaccinia mCherry)
C=CCn1c(SCC(=O)O)nc2sc(CC)cc2c1=O	Pf growth 96h inconclusive
CC1CC(C)CN(C(=O)c2ccc3ccccc3c2)C1 (configuration not stated)	Pf growth 48h 0.828µM, Pf growth 96h inconclusive, HCV inh inconclusive (no result: NS1 inh)
CCc1cccc(C)c1NC(=S)NCCc1c(C)[nH]c2ccc(C)cc12	Pf growth 48h inconclusive, VACV Venus inh inconclusive, Pf growth 96h 15µM, HCV inh 35µM, Vaccinia mCherry 18µM
CN1c2ccc(Cl)cc2C(=O)NC1C1CC=CCC1 (configuration not stated)	Pf growth 96h 12µM
O=C(NCCc1ccccc1)c1ccc(Cn2c(SCc3cccc(F)c3)nc3cccnc32)cc1	Pf growth 48h 9.3µM, VACV Venus inh inconclusive, Pf growth 96h 3.3µM (no result: HCV inh, NS1 inh)
Cc1cccc2cc3c(N)c(C#N)sc3nc12	Pf growth 48h inconclusive, HCV inh inconclusive (no result: Pf growth 96h)
CC(C)COC(=O)C1C(=O)CC(C)(O)C(C(=O)OCC(C)C)C1c1cccnc1 (configuration not stated)	Pf growth 48h 9.28µM (no result: Pf growth 96h)
CCc1nccc2c1[nH]c1ccccc12	Pf growth 96h inconclusive, HCV inh 11.2µM (no result: NS1 inh)
CCOc1ccc(NC(=O)c2ccc(N3CC4CC(C3)c3cccc(=O)n3C4)c(NC(=O)c3ccncc3)c2)cc1 (configuration not stated)	Pf growth 48h inconclusive (no result: VACV Venus inh, Vaccinia mCherry)
COc1ccc(OC)c(NC(=O)CSc2nc3n[nH]c(C)c3c(=N)n2-c2cccc(Cl)c2C)c1	Pf growth 48h inconclusive, VACV Venus inh inconclusive, Pf growth 96h inconclusive, HCV inh inconclusive
CCN(CC)S(=O)(=O)c1cccc(C(=O)NC(C(=O)Nc2nnc(C)s2)C(C)C)c1 (configuration not stated)	Pf growth 48h 11.7µM (no result: Pf growth 96h, Vaccinia mCherry)
Cc1ccc(Cn2c(=N)c(C(=O)NC3CCCC3)cc3c(=O)n4ccccc4nc32)cc1	Pf growth 48h inconclusive, Pf growth 96h inconclusive, HCV inh inconclusive (no result: VACV Venus inh, Vaccinia mCherry)

Source: PubChem BioAssay (National Center for Advancing Translational Sciences (NCATS))
